From PubChem BioAssay (NCI)
About 83,000 compounds went through this panel and 20% of them were active in at least one assay; those are over-represented in the sample as a whole.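 Results are percent growth after 48 hours of single-concentration exposure. 100 means growth as in untreated cells, lower positive values show inhibition; negative values down to -100 show cell death.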 Active and inactive are the calls of the source. How the source made its calls: active means growth percent below 10; inactive means the rest.

What was measured:
Test in all cases: NCI-60 one-dose screen, 48 h (100 = growth as untreated, 0 = no growth, -100 = all killed)
Settings in all cases: 10 µM unless noted
RPMI-8226 leukemia = system: RPMI-8226 leukemia
OVCAR-8 ovarian = system: OVCAR-8 ovarian
OVCAR-5 ovarian = system: OVCAR-5 ovarian
OVCAR-4 ovarian = system: OVCAR-4 ovarian
SK-OV-3 ovarian = system: SK-OV-3 ovarian
IGROV1 ovarian = system: IGROV1 ovarian
OVCAR-3 ovarian = system: OVCAR-3 ovarian
HS 578T breast = system: HS 578T breast
NCI/ADR-RES ovarian = system: NCI/ADR-RES ovarian
T-47D breast = system: T-47D breast

| Structure (SMILES) | growth (RPMI-8226 leukemia) | growth (OVCAR-8 ovarian) | growth (OVCAR-5 ovarian) | growth (OVCAR-4 ovarian) | growth (SK-OV-3 ovarian) | growth (IGROV1 ovarian) | growth (OVCAR-3 ovarian) | growth (HS 578T breast) | growth (NCI/ADR-RES ovarian) | growth (T-47D breast) |
| --- | --- | --- | --- | --- | --- | --- | --- | --- | --- | --- |
| CCOC(=O)C1=C(C)N2C(=NC3=C(CCC/C3=C\c3ccc(Cl)cc3)C2c2ccc(Cl)cc2)S1 (stereo not given) | -19.1% (active) | 23% (inactive) | 78.1% (inactive) | 48.3% (inactive) | 47% (inactive) | 12.8% (inactive) | -29.2% (active) | 51.7% (inactive) | 39.4% (inactive) | 25.3% (inactive) |
| CC(C)[C@H]1CC[C@H]2[C@@H](CC[C@H]3[C@](C)(CN)CCC[C@]23C)C1 | 21.6% (inactive) | 97.9% (inactive) | 74.7% (inactive) | 67.6% (inactive) | 111% (inactive) | 92.6% (inactive) | 22.7% (inactive) | 94.6% (inactive) | 89.5% (inactive) | 64% (inactive) |
| O=C1CN(CO)C(=O)CN1CO | 103% (inactive) | 99.7% (inactive) | 94.6% (inactive) | 111% (inactive) | 111% (inactive) | 105% (inactive) | 113% (inactive) | 101% (inactive) | 103% (inactive) | 107% (inactive) |
| C[C@]12CC[C@@H]3c4ccc(O)cc4CC[C@H]3[C@@H]1CC[C@@H]2NS(=O)(=O)c1cccc(Br)c1 | 44.4% (inactive) | 67% (inactive) | 97.7% (inactive) | 53.9% (inactive) | 90.7% (inactive) | 53.1% (inactive) | 58.8% (inactive) | 73.8% (inactive) | 56.2% (inactive) | 37.4% (inactive) |
| NC(=O)c1ncn([C@@H]2O[C@H](CO)[C@@H](O)[C@H]2O)n1 | 87.2% (inactive) | 72.7% (inactive) | 102% (inactive) | 92.2% (inactive) | 96.8% (inactive) | 98.9% (inactive) | 103% (inactive) | 113% (inactive) | 88% (inactive) | 89% (inactive) |
| Clc1ccc2nc(Cl)c3ccccc3c2c1 | 70.9% (inactive) | 50.8% (inactive) | 78% (inactive) | -42.6% (active) | 0.43% (active) | 48.6% (inactive) | 35.3% (inactive) | 56.8% (inactive) | 74.8% (inactive) | -13.9% (active) |
| CC(CCC(=O)O)(NC(=O)c1ccc([N+](=O)[O-])cc1)C(=O)O (stereo not given) | 116% (inactive) | 102% (inactive) | 118% (inactive) | 111% (inactive) | 96% (inactive) | 115% (inactive) | 108% (inactive) | 105% (inactive) | 108% (inactive) | 93.7% (inactive) |
| CCn1c2c(c3ccccc31)SC1c3cccn3CCN1C2=S (stereo not given) | 76.7% (inactive) | 94.4% (inactive) | 104% (inactive) | 54.5% (inactive) | 99.9% (inactive) | 80% (inactive) | 100% (inactive) | 81.2% (inactive) | 102% (inactive) | 41.9% (inactive) |
| Nc1c2ccccc2nc2ccccc12 (tested in a mixture with another compound) | 7.88% (active) | 4.39% (active) | 15.6% (inactive) | 19% (inactive) | 32.6% (inactive) | 22.9% (inactive) | 32.6% (inactive) | 42.9% (inactive) | 19.4% (inactive) | 28.9% (inactive) |
| NNC(=O)NO | 109% (inactive) | 102% (inactive) | 110% (inactive) | 101% (inactive) | 94.1% (inactive) | 108% (inactive) | 106% (inactive) | 96.6% (inactive) | 109% (inactive) | 98.9% (inactive) |
| CC(C)C(=O)Cc1cnccn1 | 109% (inactive) | 102% (inactive) | 108% (inactive) | 117% (inactive) | 116% (inactive) | 106% (inactive) | 111% (inactive) | 96.4% (inactive) | 101% (inactive) | 109% (inactive) |
| Cc1cc(C)c2c(c1)N1OC(C2)C[C@H]1/C=C/c1ccccc1 (stereo not given in full) | 94.9% (inactive) | 102% (inactive) | 99% (inactive) | 81.8% (inactive) | 116% (inactive) | 82.3% (inactive) | 116% (inactive) | 122% (inactive) | 95.9% (inactive) | 93.6% (inactive) |
| Cc1cc(NCCCNc2ccnc3cc(Cl)ccc23)nc(N2CCN(C)CC2)n1 | 38.5% (inactive) | 77.1% (inactive) | 86.6% (inactive) | 59.5% (inactive) | 106% (inactive) | 83.1% (inactive) | 80% (inactive) | 91.9% (inactive) | 107% (inactive) | 81.4% (inactive) |
| CN=C(NC)N/N=C(C)\C=N\NC(=NC)NC | 127% (inactive) | 102% (inactive) | 116% (inactive) | 112% (inactive) | 101% (inactive) | 112% (inactive) | 107% (inactive) | 102% (inactive) | 107% (inactive) | 109% (inactive) |
| COc1ccc(-c2nn(-c3cccc(Cl)c3)cc2C2CC(c3ccccc3)=NN2C(C)=O)cc1 (stereo not given) | 97.6% (inactive) | 56.3% (inactive) | 80.9% (inactive) | 23.3% (inactive) | 32.2% (inactive) | 57% (inactive) | 80.6% (inactive) | 43.2% (inactive) | 74.3% (inactive) | 44.7% (inactive) |
| N#Cc1ccc(NC(=O)Nc2ccc(Oc3ccc(NC(=O)Nc4ccc(C#N)cc4)cc3)cc2)cc1 | -56.2% (active) | 31% (inactive) | 47.4% (inactive) | 33.8% (inactive) | 58.7% (inactive) | -21.5% (active) | 11.1% (inactive) | 38.9% (inactive) | 48.9% (inactive) | 2.9% (active) |
| Nc1nc(N)c([N+](=O)[O-])c(=O)[nH]1 | 97.4% (inactive) | 106% (inactive) | 100% (inactive) | 114% (inactive) | 100% (inactive) | 110% (inactive) | 108% (inactive) | 100% (inactive) | 101% (inactive) | 92.2% (inactive) |
| O=[N+]([O-])c1ccc(N/N=C/c2c(O)ccc3ccccc23)nc1 | 31% (inactive) | 34.9% (inactive) | 77.5% (inactive) | 21.2% (inactive) | 50.9% (inactive) | 18.5% (inactive) | 20.3% (inactive) | 117% (inactive) | 27.3% (inactive) | 47.4% (inactive) |
| COc1cc(NC(=O)c2cc3ccccc3cc2O)c(OC)cc1Cl | -48.7% (active) | 7.08% (active) | 2.16% (active) | 38.4% (inactive) | -14.9% (active) | -31% (active) | 10.7% (inactive) | 51.7% (inactive) | -20.6% (active) | 4.25% (active) |
| CCOC(=O)C1=C(COCCN)NC(C)=C(C(=O)OC)C1c1ccccc1Cl (stereo not given) | 45.9% (inactive) | 82% (inactive) | 74.7% (inactive) | 78.9% (inactive) | 94.2% (inactive) | 73.6% (inactive) | 68.5% (inactive) | 80.3% (inactive) | 80% (inactive) | 51.7% (inactive) |
| COc1cccc2c1O/C(=C\c1c([N+](=O)[O-])ncn1C)C2=O | -17% (active) | 94.4% (inactive) | 108% (inactive) | 106% (inactive) | 93.4% (inactive) | 97.4% (inactive) | 106% (inactive) | 111% (inactive) | 98.1% (inactive) | 106% (inactive) |
| Nc1nc(SCc2ccccc2Cl)c(-c2ccccc2)c(SCc2ccccc2Cl)n1 | 81.8% (inactive) | 98.4% (inactive) | 84.9% (inactive) | 95.8% (inactive) | 82.7% (inactive) | 97.4% (inactive) | 101% (inactive) | 93.4% (inactive) | 90.7% (inactive) | 58.4% (inactive) |
| CC[N+](C)(CC)CCCC(C)Nc1ccnc2cc(Cl)ccc12 (stereo not given) | 106% (inactive) | 100% (inactive) | 119% (inactive) | 112% (inactive) | 111% (inactive) | 110% (inactive) | 101% (inactive) | 104% (inactive) | 112% (inactive) | 101% (inactive) |
| O=C(Cn1ccnc1)NC(c1ccccc1)c1ccccc1 | 108% (inactive) | 102% (inactive) | 83.5% (inactive) | 105% (inactive) | 114% (inactive) | 106% (inactive) | 116% (inactive) | 102% (inactive) | 102% (inactive) | 101% (inactive) |
| O=[N+]([O-])c1ccc2c(c1)S(=O)c1cc([N+](=O)[O-])ccc1N2 | 103% (inactive) | 101% (inactive) | 95.3% (inactive) | 100% (inactive) | 103% (inactive) | 117% (inactive) | 113% (inactive) | 99.7% (inactive) | 102% (inactive) | 96.6% (inactive) |
| O=C(NN(C(=O)c1ccccc1)c1cccs1)c1ccccc1 | 94.4% (inactive) | 120% (inactive) | 105% (inactive) | 106% (inactive) | 102% (inactive) | 102% (inactive) | 115% (inactive) | 104% (inactive) | 103% (inactive) | 94.9% (inactive) |
